Sampled rows, rich in hits. Any-hit rate of the full collection: about 4.1%.
NLRP3 yeast inh: inhibitors of NALP3 inflammasome in yeast | actives 0.39% (n = 330,000) | inhibition, % at 10 µM | Yeast reconstituted NLRP3/ASC/caspase-1, beta-gal luminescence, 24 h;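 active = inhibition of 50% or more; inactive = inhibition below 50%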
TIM10 inh: TIM10 yeast growth inhibition | S. cerevisiae TIM10 strain growth, BacTiter-Glo luminescence, 24 h | inhibition, % at 10 µM | actives 1.4% (n = 330,000) | AID 463195;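 active = inhibition of 40% or more at the single tested concentration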;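 note: wild-type TIM10 isogenic control strain grown at permissive 25 °C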
tim23-1 inh: inhibits growth of tim23-1 mutant yeast | S. cerevisiae tim23-1 growth, BacTiter-Glo luminescence, 24 h | AID 463212 | actives 1.3% (n = 330,000) | inhibition, % at 20 µM;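 active = growth inhibition of the mutant yeast at or above 50%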;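 note: temperature-sensitive mutant grown at 25 °C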
tim10-1 inh: tim10-1 yeast growth inhibition; S. cerevisiae tim10-1 ts strain growth, BacTiter-Glo, 24 h; inhibition, % at 20 µM; actives 2.2% (n = 330,000); AID 463190;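 active = inhibition of at least 40%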;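 note: mutant grown at 25 °C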
NALP1 yeast inh: blocks the NALP1 inflammasome reconstituted in yeast; S. cerevisiae NALP1/ASC/caspase-1 growth, X-gal OD620, 72 h; inhibition, % at 10 µM; actives 0.61% (n = 280,000); in the data active = inhibition mostly above about 24%, no sharp cut-off; inactive = mostly below about 32%
PfHsp90 yeast 2: growth inhibition of yeast expressing Plasmodium Hsp90; S. cerevisiae expressing PfHsp90, BacTiter-Glo ATP, 48 h; yeast lacking PDR1 and PDR3 efflux regulators; inhibition, % at 9.4 µM; actives 0.32% (n = 310,000);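 active = every replicate shows inhibition above about 80%, whatever the replicate mean, limit read from the data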
tim10-1 conf: confirmation of tim10-1 mutant yeast growth inhibitors; actives 56% (n = 7,400); inhibition, % at 20 µM; shares compounds with tim10-1 inh; S. cerevisiae tim10-1 ts strain growth, BacTiter-Glo, 24 h;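 active = inhibition of yeast growth at or above a set limit in either of two repeat tests at 20 µM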;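 note: tim10-1 mutant grown at permissive 25 °C to find synthetic lethal compounds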
tim10 confirm: TIM10 yeast growth inhibition, confirmed; inhibition, % at 10 µM; actives 63% (n = 4,600); shares compounds with TIM10 inh; AID 463215; S. cerevisiae tim10 strain growth, BacTiter-Glo luminescence, 24 h;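 active = inhibition of yeast growth at or above a set limit in either of two replicates at 10 µM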; note: this counterscreen used the strain with wild-type TIM10
Of the large screens only hits and unclear results are named; the others gave an inactive call (follow-up assays come after a bar, where shown).

CC(C)(C)c1ccc(CSc2nnc(-c3ccccn3)n2Cc2ccco2)cc1	TIM10 inh 45, tim10-1 inh 42 | tim10-1 conf 48 | tim10 confirm 38
Cc1ccc2c(c1)/C(=N/N1C(=O)c3ccccc3C1=O)C(=O)N2	none
O=C(CNC(=O)C1CC(=O)N(c2cccc3ccccc23)C1)Nc1ccccc1Br (centres undefined)	none (no result: NALP1 yeast inh)
COC(=O)CCC(=O)c1oc2ccc(Br)cc2c1N	TIM10 inh 44, tim10-1 inh 41 (no result: PfHsp90 yeast 2) | tim10-1 conf 34 | tim10 confirm 31
C#CCn1c(S(=O)(=O)Cc2ccc(OC)cc2)nc(-c2ccccc2)c1-c1ccccc1	TIM10 inh 45, tim10-1 inh 47 (no result: PfHsp90 yeast 2) | tim10-1 conf 41 | tim10 confirm inactive
Cc1cccc(Cc2cnc(NC(=O)c3ccc(C)o3)s2)c1	TIM10 inh 45, tim10-1 inh 55 | tim10-1 conf 40 | tim10 confirm 48
C=CCc1cccc(/C=N/NC(=O)c2ccccc2OC)c1O	TIM10 inh 57.2, tim10-1 inh 48.5 | tim10-1 conf 31.4 | tim10 confirm 38.5
CC(=O)Nc1sc(C)c(C)c1C(=O)OCC(=O)N(Cc1ccccc1)C(C)C	none (no result: NALP1 yeast inh)
O=C(c1ccc2c(c1)OCO2)N1CCC2(CC1)Oc1ccc(F)cc1C(=O)C21CC(c2ccccc2)=NO1 (centres undefined)	tim10-1 inh 42 | tim10-1 conf 34
Cc1cccc(NC(=O)NNC(=O)c2cc3occc3[nH]2)c1C	none
c1ccc2c(c1)nc(N1CCOCC1)c1c3ccccc3[nH]c21	TIM10 inh 49, tim10-1 inh 40 | tim10-1 conf inactive | tim10 confirm 61
Clc1ccc2c(NCc3ccccc3)ccnc2c1	none
COc1ccc2cc3cc(C(=O)Nc4ccccc4N4CCN(C)CC4)oc3nc2c1	TIM10 inh 44, tim10-1 inh 55 | tim10-1 conf 44 | tim10 confirm inactive
COc1ccc(OC)c(NC(=O)C2CCN(c3ncccn3)CC2)c1	none
COc1ccc(S(=O)(=O)NNC(=S)NCCc2ccccc2)c(OC)c1	none
CN(C)S(=O)(=O)c1cccc(C(=O)Nc2ccccc2)c1	none
Cc1onc(-c2ccccc2)c1C(=O)O/N=C(\N)c1ccc([N+](=O)[O-])o1	TIM10 inh 51, tim10-1 inh 50 | tim10-1 conf inactive | tim10 confirm 48
O=C(CSc1nnc(-c2cccnc2)n1Cc1ccco1)c1ccc2ccccc2c1	tim10-1 inh 45 (no result: PfHsp90 yeast 2) | tim10-1 conf inactive
CCCCCC(=O)NC(=S)Nc1cccc(C(C)=O)c1	TIM10 inh 43 | tim10-1 conf inactive | tim10 confirm inactive
Cc1cc(C(=O)Nc2ccc(S(=O)(=O)N3CCCC3)cc2)cs1	TIM10 inh 56, tim10-1 inh 44 | tim10-1 conf 40 | tim10 confirm 36
O=C(NNC(=S)NCc1ccccc1)c1ccccc1OC(F)F	none
CN1CCN(/N=C/c2c3ccccc3c(Cl)c3ccccc23)CC1	TIM10 inh 47, tim10-1 inh 47 (no result: PfHsp90 yeast 2) | tim10-1 conf 52 | tim10 confirm 46
Cc1cc(C(=O)CSc2nnc(C3CC3)n2C2CC2)c(C)n1C(C)C	none (no result: NALP1 yeast inh)
Cc1cc(C)c(O)c(-c2cc(C(=O)Nc3cccnc3)[nH]n2)c1	none
Cc1ccc(CC(=O)O/N=C(\N)Cc2ccc([N+](=O)[O-])cc2)cc1	TIM10 inh 60, tim10-1 inh 73 | tim10-1 conf 77 | tim10 confirm 63
Cc1ccnc(Nc2nc(-c3ccc(F)cc3)cs2)c1	tim10-1 inh 42 | tim10-1 conf inactive
Cc1ccc(OCC(=O)N2CCOCC2)cc1C	none
CC(C)(C)NC(=O)c1ccc2c(c1)C1C3CCC(C3)C1C(c1ccccc1)N2 (centres undefined)	TIM10 inh 42, tim10-1 inh 44 | tim10-1 conf 34 | tim10 confirm inactive
CN1CCN(c2ccccc2NC(=S)NC(=O)c2cc3ccccc3o2)CC1	TIM10 inh 97.8, tim10-1 inh 40.3 | tim10-1 conf inactive | tim10 confirm inactive
Cc1ccc(C(=O)Nc2nc(-c3ccccn3)cs2)o1	none
Cn1c(=O)[nH]c(=O)c2c1nc(N1CCCCC1)n2CC(O)COc1ccc([N+](=O)[O-])cc1 (centres undefined)	none
FC(F)(F)c1cccc(NC(=S)Nc2cccc(NC(=S)Nc3cccc(C(F)(F)F)c3)n2)c1	TIM10 inh 48, tim10-1 inh 53 | tim10-1 conf 33 | tim10 confirm 32
CCOC(=O)CSCC(=O)N1N=C(c2cccs2)CC1c1ccc(F)cc1 (centres undefined)	TIM10 inh 41, tim10-1 inh 47 | tim10-1 conf 34 | tim10 confirm inactive
CSc1nc(C=Nc2ccccc2Cl)c(O)n1Cc1cccc(Cl)c1	none
COC(=O)Nc1ccc(S(=O)(=O)N2CCC(Cc3ccccc3)CC2)cc1	TIM10 inh 45, tim10-1 inh 45 | tim10-1 conf 40 | tim10 confirm inactive
CN(CC(=O)Nc1cccc(F)c1)C(=O)c1cn(-c2ccccc2)nc1-c1cccs1	none
COc1cc(C2=NOC(C(=O)N3CCN(c4ccc(F)cc4)CC3)C2)cc(OC)c1OC (centres undefined)	TIM10 inh 46, tim10-1 inh 41 | tim10-1 conf 40 | tim10 confirm 40
COc1ccc2c(c1)S/C(=C\C(=O)c1ccncc1)N2C	TIM10 inh 81.5, tim10-1 inh 53.7 | tim10-1 conf 73.3 | tim10 confirm 85.3
COc1ccc(Sc2nc(-c3ccccn3)ncc2OC)cc1	none
COCCN(C(=O)COC(=O)c1cc2c(s1)CCCC2)c1c(N)n(Cc2ccccc2)c(=O)[nH]c1=O	none (no result: NALP1 yeast inh)
O=C(Nc1ccc(OCC(F)(F)C(F)F)c(C(F)(F)F)c1)c1ccc(Cl)cc1	TIM10 inh 58.3, tim10-1 inh 52.8 (no result: NALP1 yeast inh) | tim10-1 conf 35.1 | tim10 confirm inactive
Nc1c(C(=O)c2ccccc2)oc2ccc(Br)cc12	TIM10 inh 52, tim10-1 inh 45 | tim10-1 conf inactive | tim10 confirm 33
CC(=O)N1N=C(c2ccccc2)OC1c1ccc([N+](=O)[O-])s1 (centres undefined)	TIM10 inh 51, tim10-1 inh 47, PfHsp90 yeast 2 127 | tim10-1 conf 69 | tim10 confirm 32
O=C(COc1ccc(Cl)cc1Cl)NNC(=S)NCc1ccco1	TIM10 inh 50, tim10-1 inh 46 | tim10-1 conf 37 | tim10 confirm 40
O=C(Cn1ccccc1=S)c1ccc(Cl)c(Cl)c1	none (no result: NALP1 yeast inh, PfHsp90 yeast 2)
